Measurements taken from PubChem BioAssay.
Values without a mark were called inactive. The rule behind the calls is not given here.

Each molecule was assayed against Pantothenate synthetase (Mycobacterium tuberculosis (strain ATCC 25618 / H37Rv)) (UniProt P9WIL5) (assay: Coupled enzyme confirmation of inhibitors against recombinant Mtb PanC (AID 375;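 note: 0% = full reaction with vehicle and 100% = no enzyme background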)). Conditions: coupled enzyme assay; at 10 µM, hits give high values.
Chain of Pantothenate synthetase (Mycobacterium tuberculosis (strain ATCC 25618 / H37Rv)) (P9WIL5 whole entry, looked up): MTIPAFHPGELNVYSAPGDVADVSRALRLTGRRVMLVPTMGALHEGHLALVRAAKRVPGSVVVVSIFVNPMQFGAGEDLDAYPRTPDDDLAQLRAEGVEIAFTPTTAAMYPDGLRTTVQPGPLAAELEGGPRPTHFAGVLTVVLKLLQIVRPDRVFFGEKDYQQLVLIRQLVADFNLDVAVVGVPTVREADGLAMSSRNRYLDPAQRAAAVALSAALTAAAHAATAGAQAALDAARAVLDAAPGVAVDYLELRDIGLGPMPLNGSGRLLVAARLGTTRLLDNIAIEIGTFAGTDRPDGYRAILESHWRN

Row | Structure (SMILES) | inhibition [%]
1 | CC1CCCC(C)N1C(=O)COC(=O)c1ccc[nH]c1=O (centres undefined) | 0
2 | COc1ccc(N(CC(=O)Nc2cc(C)ccc2C)S(=O)(=O)c2c(C)nn(C)c2C)cc1 | 0
3 | N#CC1=C(N)S[C@H](C(=O)C23CC4CC(CC(C4)C2)C3)[C@H]1c1ccncc1 | 0
4 | COc1ccccc1OCC(=O)NCC1CCCCC1 | 0
5 | Brc1ccc(-c2csc(/N=C/N3CCOCC3)n2)cc1 | 3
6 | CCn1c(SCC(=O)Nc2cc(NC(C)=O)ccc2OC)nnc1-c1ccccn1 | 2
7 | CCOC(=O)N1CCC(NC(=O)CS(=O)(=O)Cc2nc(-c3ccccc3C)oc2C)CC1 | 3
8 | CCCCCc1c(O)nc(SCC(=O)NCC2CCCO2)[nH]c1=O (centres undefined) | 6
9 | COc1ccc(CNC(=O)COC(=O)c2n[nH]c3ccccc23)cc1OC | 7
10 | CCOC(=O)c1cc2oc(C)cc2n1CC(=O)OC1CCCCC1 | 1
11 | Cc1cc(C(=O)COC(=O)CCc2nc3ccccc3s2)c(C)n1C | 0
12 | O=C(Nc1c(C(=O)NCc2ccco2)cnn1-c1ccccc1)c1ccc(F)cc1 | 2
13 | COc1ccccc1CNC(=O)C1CCCN(S(=O)(=O)c2cccc3cccnc23)C1 (centres undefined) | 1
14 | COc1ccc2oc(C)c(C(=O)Cn3ccnc3)c2c1 | 0
15 | Cc1occc1C(=O)N1CCN(Cc2ccccc2)CC1 | 0
16 | CCOC(=O)CS(=O)(=O)c1nc(-c2ccccc2)cc(C(F)(F)F)n1 | 3
17 | COc1ccc(C(=O)N2CCOCC2)cc1Br | 6
18 | CCCCC(O)(C(NC=O)C(=O)OC)C(F)(F)F (centres undefined) | 2
19 | CCOC(=O)c1ccc(NC(=O)CCc2c(C)nc3ncnn3c2C)cc1 | 1
20 | COc1ccc(NC(=O)CSc2nc3c(c(=O)n2-c2ccc(F)cc2)SCC3)c(OC)c1 | 0

Row | Structure (SMILES) | inhibition [%]
21 | COCCn1c(=O)[nH]c2cc(C(=O)N3CCN(c4ccccc4OC)CC3)ccc2c1=O | 2
22 | CCOC(=O)CSc1cn2c(n1)CCC2 | 3
23 | COc1ccc(Cl)cc1NC(=O)c1oc(C)nc1C | 4
24 | CCS(=O)(=O)N1CCCC(C(=O)NCCc2ccc(OC)c(OC)c2)C1 (centres undefined) | 4
25 | Cc1nc2ncnn2c(Nc2ccc3c(c2)OCCO3)c1C | 3
26 | O=C(c1ccco1)N1CCN(/C(=N/S(=O)(=O)c2cccs2)c2ccccc2Cl)CC1 | 0
27 | CCCCC(CC)CNC(=O)C1CCCN(S(=O)(=O)c2cnc[nH]2)C1 (centres undefined) | 0
28 | CN(CC(=O)Nc1sccc1C#N)C1CCCCC1 | 0
29 | COc1cc2[nH]c(=O)n(CCC(=O)N3CCc4ccccc4C3)c(=O)c2cc1OC | 0
30 | CCn1nnnc1SCC(=O)N1CCOCC1 | 11
31 | Cc1nn(-c2nc3ccccc3[nH]2)c(N)c1-c1ccccc1 | 8
32 | O=C(C1CCN(c2nnc(-n3cccc3)s2)CC1)N1CCOCC1 | 0
33 | CCCc1cc(=O)[nH]c(SCc2ccccc2)n1 | 0
34 | O=C(CN(CC1CCCO1)S(=O)(=O)c1ccc(S(=O)(=O)NC2CC2)cc1)Nc1ccccc1 (centres undefined) | 0
35 | CCCCOC(=O)CNc1nnc(SCC(=O)OCC)[nH]c1=O | 3
36 | Cc1ccc(C)c(NS(=O)(=O)c2ccc(NC(=O)c3ccco3)cc2)c1 | 0
37 | Cc1nnc(SCc2cn3ccsc3n2)n(N)c1=O | 0
38 | Fc1ccc(C(c2nnnn2Cc2ccco2)N2CCN(C3CCCCC3)CC2)cc1 (centres undefined) | 0
39 | O=c1c(-c2ccc(Br)cc2)coc2c(CN3CCOCC3)c(O)ccc12 | 0
